Pf growth 96h: Primary qHTS for delayed death inhibitors of the malarial parasite plastid, 96 hour incubation. Potency, µM (titrated, usually from 28.7 µM), without a hit: top-dose activity change, negative = inhibition, hits mostly inhibitors. P. falciparum luciferase reporter growth, 96 h. 6.9% of 320,000 active; also: % is scaled to controls: 0 for no effect and ±100 for the full control effect
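P. falciparum expressing integrated firefly luciferase, in erythrocytes at 2% hematocrit, 0.05% parasitemia, incubated with compounds 96 h at 37 C, 5% CO2. Growth inhibition read as loss of luminescence; two-generation exposure targets delayed-death apicoplast inhibitors.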
SARS PLP yeast: qHTS of Yeast-based Assay for SARS-CoV PLP. S. cerevisiae expressing SARS-CoV PLpro, growth rescue. Potency, µM (series often up to 32.9 µM), without a hit: top-dose activity, positive = growth rescue, hits mostly activators. 0.19% of 330,000 active. AID 485353, 2010; calls by dose curve; also: 0% is about no effect; nearly all actives have a fitted effect of over 55% in size
AMA1-RON2 inh: qHTS for Inhibitors of AMA1-RON; Towards Development of Antimalarial Drug Lead: Primary Screen. AlphaScreen AMA1-biotinylated RON2 peptide binding. AID 720542, 2013. Potency, µM (series often up to 58.2 µM), without a hit: at the top dose activity change, negative = inhibition, usual class: inhibitors. Plasmodium falciparum AMA1 (3D7) - RON2 peptide interaction. 0.2% of 360,000 active;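 also: 0% = vehicle wells and -100% = peptide control; nearly all actives have a fitted effect of over 45% in size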
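AMA1 (3D7) with his tag at 25 nM final met compounds first, then biotinylated RON2 peptide at 25 nM; detection used donor plus acceptor beads, 10 µg/mL apiece, read by AlphaScreen after 30 min at room temperature.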
Pf growth 48h: Primary qHTS for delayed death inhibitors of the malarial parasite plastid, 48 hour incubation; Potency, µM (titrated, usually from 28.7 µM), for the others: at the top dose activity change, negative = inhibition, usual class: inhibitors; 5.9% of 310,000 active; AID 504832, 2011; P. falciparum luciferase growth in erythrocytes, 48 h; also: % is scaled to controls: 0 for no effect and ±100 for the full control effect
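Luciferase-expressing parasites in RBCs, 2% Hct / 0.1% parasitemia final; RPMI 1640 + 0.5% Albumax; 37 C, 5% CO2, one generation; luminescence read-out, lower signal = inhibition.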
* = called active by the depositor; [ ] = remark or other dose. Most compounds without a hit are left out; they make up all but 9.4% or so of the library. Unless noted, calls follow the shape of the dose curve; as a rule, active = well fitted curve in the direction sought with a large enough effect; inconclusive = small, poorly fitted or top-dose-only effect, or another doubt; inactive = no such curve, though single readings can be large; an effect the other way counts as inactive or inconclusive. Potency is read from the fitted curve at half-maximal effect.

`Cc1ccc(-c2nc3ccsc3c(=O)[nH]2)cc1` gave Pf growth 96h 480%, SARS PLP yeast -1%, AMA1-RON2 inh 14% and Pf growth 48h 2.1µM*.
Screening CC(OC(=O)CCN=C1NS(=O)(=O)c2ccccc21)C(=O)Nc1ccc(N(C)C)cc1 (stereo not drawn) returned Pf growth 96h inconclusive, SARS PLP yeast -6%, AMA1-RON2 inh -4% and Pf growth 48h 1%.
For O=C(Nc1ccc2c(c1)OCO2)C1CCCCN1S(=O)(=O)c1ccc(F)cc1 (stereo not drawn) the results were Pf growth 96h 9.3µM*, SARS PLP yeast 0%, AMA1-RON2 inh 4% and Pf growth 48h -1%.
Screening CCOC(=O)c1c(C)[nH]c(C(=O)Cn2c(=O)c3c(ncn3CC)n(Cc3ccccc3)c2=O)c1C returned Pf growth 96h 10µM*, SARS PLP yeast -15%, AMA1-RON2 inh -10% and Pf growth 48h 8.3µM*.
`Cc1ccc(S(=O)(=O)N/N=C/c2cccc3c2OCCO3)cc1` gave Pf growth 96h 2.1µM*, SARS PLP yeast 6%, AMA1-RON2 inh 11% and Pf growth 48h 1%.
`COc1ccc(-c2c(-c3ccc(O)cc3O)n[nH]c2C)cc1OC` gave Pf growth 96h inconclusive, SARS PLP yeast 7% and AMA1-RON2 inh 31%.
Screening CCCN(CCC)S(=O)(=O)c1ccc(C(=O)OCCN2C(=O)c3cccc4c(N5CCOCC5)ccc(c34)C2=O)cc1 returned Pf growth 96h inconclusive, SARS PLP yeast 5%, AMA1-RON2 inh 24% and Pf growth 48h inconclusive.
Screening Cc1c(NC(=O)Nc2cccc(C#N)c2)c(=O)n(-c2ccccc2)n1C returned Pf growth 96h 3.7µM*, SARS PLP yeast -1%, AMA1-RON2 inh -17% and Pf growth 48h 12%.
Screening Cc1c([C@@H]2C[C@H]3CN(Cc4cccc(Cl)c4)C(=O)[C@]34CCCN24)cnn1C returned Pf growth 96h inconclusive, SARS PLP yeast 0%, AMA1-RON2 inh 7% and Pf growth 48h inconclusive.
For CCN(CC(O)CON=C1c2ccccc2-c2ccccc21)S(=O)(=O)c1ccc(C)cc1 (stereo not drawn) the results were Pf growth 96h 2.3µM*, SARS PLP yeast -23%, AMA1-RON2 inh 1% and Pf growth 48h inconclusive.
Screening Cc1ccc(NC(=O)CCN2CCOCC2)cc1C returned Pf growth 96h 0.93µM*, SARS PLP yeast 12%, AMA1-RON2 inh -1% and Pf growth 48h 19%.
For O=C(OCc1cccc([N+](=O)[O-])c1)c1ccncc1 the results were Pf growth 96h inconclusive, SARS PLP yeast 0%, AMA1-RON2 inh -29% and Pf growth 48h 18%.
CCn1cc(/C=C/c2cc[n+](C)cc2)c2ccccc21 was read as Pf growth 96h 0.21µM*, SARS PLP yeast -1%, AMA1-RON2 inh 4% and Pf growth 48h 0.37µM*.
`O=C(CSc1nnc(Cc2ccccc2)n1-c1cccc(Cl)c1)N1CCOCC1` gave Pf growth 96h -4%[5.75 µM], SARS PLP yeast 1%, AMA1-RON2 inh 2% and Pf growth 48h 5%.
For NC(=O)c1nsc(C(=O)N(c2ccccc2)C(C(=O)NC2CCCCC2)c2ccc(O)cc2)c1N (stereo not drawn) the results were Pf growth 96h 10µM*, SARS PLP yeast -4%, AMA1-RON2 inh -3% and Pf growth 48h inconclusive.
CCOC(=O)c1c(C)nc2c(C#N)cnn2c1C was read as Pf growth 96h 12%, SARS PLP yeast -7%, AMA1-RON2 inh -4% and Pf growth 48h -2%.
Screening Cn1cccc1/C=N/N1CCN(Cc2cccc3ccccc23)CC1 returned Pf growth 96h 2%, SARS PLP yeast 8%, AMA1-RON2 inh 20µM* and Pf growth 48h -6%.

Source: PubChem (National Center for Advancing Translational Sciences (NCATS))
